Assay results reported in PubChem BioAssay (NCI).
The panel holds about 83,000 compounds, 20% with a hit somewhere; the sample as a whole holds those more often.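 Note: values are percent growth. 100 is the growth of untreated cells, values between 100 and 0 indicate rising inhibition; between -100 and 0 indicates cell death.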 Active and inactive are the calls of the source. How the source made its calls: active means growth percent below 10; inactive means the rest.

What was measured:
Experiment in all cases: NCI-60 one-dose screen, 48 h (100 = growth as untreated, 0 = no growth, -100 = all killed)
NCI-H226 lung = conditions: 10 µM unless noted
MALME-3M melanoma = conditions: 10 µM unless noted
RXF 393 renal = conditions: 10 µM unless noted
SF-295 CNS = conditions: 10 µM unless noted
UACC-257 melanoma = conditions: 10 µM unless noted
M14 melanoma = conditions: 10 µM unless noted
PC-3 prostate = conditions: 10 µM unless noted
SK-MEL-5 melanoma = conditions: 10 µM unless noted
LOX IMVI melanoma = conditions: 10 µM unless noted
CAKI-1 renal = conditions: 10 µM unless noted
A498 renal = conditions: 10 µM unless noted
CCRF-CEM leukemia = conditions: 10 µM unless noted
MOLT-4 leukemia = conditions: 10 µM
RPMI-8226 leukemia = conditions: 10 µM unless noted
OVCAR-8 ovarian = conditions: 10 µM unless noted
OVCAR-3 ovarian = conditions: 10 µM unless noted
HS 578T breast = conditions: 10 µM unless noted
BT-549 breast = conditions: 10 µM
HCT-116 colon = conditions: 10 µM unless noted
HCC-2998 colon = conditions: 10 µM unless noted

Measured: growth

CCOP(=O)(OCC)Oc1ccc(Sc2ccc(OP(=O)(OCC)OCC)cc2)cc1
inactive: NCI-H226 lung 101% | MALME-3M melanoma 93.5% | RXF 393 renal 106% | SF-295 CNS 97.5% | UACC-257 melanoma 93.1% | M14 melanoma 100% | PC-3 prostate 90.9% | SK-MEL-5 melanoma 100% | LOX IMVI melanoma 107% | CAKI-1 renal 93.1% | A498 renal 85.2% | CCRF-CEM leukemia 86.3% | MOLT-4 leukemia 93.8% | RPMI-8226 leukemia 90% | OVCAR-8 ovarian 99.8% | OVCAR-3 ovarian 111% | HS 578T breast 109% | BT-549 breast 96% | HCT-116 colon 100% | HCC-2998 colon 102%

Clc1ccc(SSC(Cl)(Cl)Cl)cc1
inactive: NCI-H226 lung 110% | MALME-3M melanoma 95.7% | RXF 393 renal 112% | SF-295 CNS 103% | UACC-257 melanoma 112% | M14 melanoma 107% | PC-3 prostate 88.9% | SK-MEL-5 melanoma 110% | LOX IMVI melanoma 103% | CAKI-1 renal 119% | A498 renal 111% | CCRF-CEM leukemia 109% | MOLT-4 leukemia 99.7% | RPMI-8226 leukemia 119% | OVCAR-8 ovarian 107% | OVCAR-3 ovarian 108% | BT-549 breast 121% | HCT-116 colon 101% | HCC-2998 colon 110%

CC(=O)OC1CCC2(C)C(=CCC3C4CC(CN5CC5)C(=O)C4(C)CCC32)C1 (stereo not given)
inactive: NCI-H226 lung 97.7% | MALME-3M melanoma 103% | RXF 393 renal 93.6% | SF-295 CNS 95.5% | UACC-257 melanoma 93.3% | M14 melanoma 93.4% | PC-3 prostate 88.3% | SK-MEL-5 melanoma 99.1% | LOX IMVI melanoma 44.1% | CAKI-1 renal 88% | A498 renal 86.7% | CCRF-CEM leukemia 18.3% | MOLT-4 leukemia 15.6% | OVCAR-8 ovarian 85% | OVCAR-3 ovarian 112% | HS 578T breast 87.5% | BT-549 breast 96.9% | HCT-116 colon 74.4% | HCC-2998 colon 112%
active: RPMI-8226 leukemia -17%

CNC(=O)Oc1ccccc1-c1ccccc1
inactive: NCI-H226 lung 113% | MALME-3M melanoma 102% | RXF 393 renal 120% | SF-295 CNS 94.5% | UACC-257 melanoma 101% | M14 melanoma 99.7% | PC-3 prostate 97.8% | SK-MEL-5 melanoma 107% | LOX IMVI melanoma 104% | CAKI-1 renal 95.5% | A498 renal 93.2% | CCRF-CEM leukemia 94.1% | MOLT-4 leukemia 96% | RPMI-8226 leukemia 99.4% | OVCAR-8 ovarian 103% | OVCAR-3 ovarian 105% | HS 578T breast 107% | BT-549 breast 103% | HCT-116 colon 99% | HCC-2998 colon 101%

NC(=O)OCC(CO)(c1ccccc1)c1ccccc1
inactive: NCI-H226 lung 96.2% | MALME-3M melanoma 84.6% | RXF 393 renal 99.6% | SF-295 CNS 93.5% | UACC-257 melanoma 105% | M14 melanoma 99.5% | PC-3 prostate 93.2% | SK-MEL-5 melanoma 96.4% | LOX IMVI melanoma 98.7% | CAKI-1 renal 91.8% | A498 renal 81.7% | CCRF-CEM leukemia 94.4% | MOLT-4 leukemia 98.7% | RPMI-8226 leukemia 98.4% | OVCAR-8 ovarian 100% | OVCAR-3 ovarian 100% | HS 578T breast 110% | BT-549 breast 107% | HCC-2998 colon 107%

CC(C)(O)/C=C/C(=O)[C@](C)(O)[C@H]1[C@H](O)C[C@@]2(C)[C@@H]3CC=C4[C@@H](C=C(O)C(=O)C4(C)C)[C@]3(C)C(=O)C[C@]12C
active: NCI-H226 lung -33.9% | MALME-3M melanoma -66.5% | RXF 393 renal 0.503% | SF-295 CNS -43.2% | UACC-257 melanoma 0.414% | M14 melanoma -75.3% | PC-3 prostate -58.8% | SK-MEL-5 melanoma -78.4% | LOX IMVI melanoma -59.6% | CAKI-1 renal -57.2% | A498 renal -79.8% | CCRF-CEM leukemia -29.1% | MOLT-4 leukemia -15.1% | RPMI-8226 leukemia -53.8% | OVCAR-3 ovarian -28.9% | HS 578T breast -17.4% | BT-549 breast -60.1% | HCC-2998 colon -99%

S=P(NC1CCCCC1)(N1CC1)N1CC1
inactive: NCI-H226 lung 113% | MALME-3M melanoma 106% | RXF 393 renal 102% | SF-295 CNS 110% | UACC-257 melanoma 116% | M14 melanoma 105% | SK-MEL-5 melanoma 97% | LOX IMVI melanoma 96.5% | CAKI-1 renal 95.1% | A498 renal 96.2% | CCRF-CEM leukemia 102% | MOLT-4 leukemia 99.1% | RPMI-8226 leukemia 76.7% | OVCAR-8 ovarian 104% | OVCAR-3 ovarian 112% | HS 578T breast 114% | BT-549 breast 120% | HCT-116 colon 93.3% | HCC-2998 colon 131%

CC1(C)CC2(CC(C)(C)c3cc(O)c(O)cc32)c2cc(O)c(O)cc21
inactive: NCI-H226 lung 85.7% | MALME-3M melanoma 101% | RXF 393 renal 85.8% | SF-295 CNS 96.1% | UACC-257 melanoma 109% | M14 melanoma 98.1% | PC-3 prostate 90.9% | SK-MEL-5 melanoma 92.5% | LOX IMVI melanoma 94.8% | CAKI-1 renal 92.3% | A498 renal 99.4% | CCRF-CEM leukemia 84.5% | MOLT-4 leukemia 71.6% | RPMI-8226 leukemia 103% | OVCAR-8 ovarian 97.3% | OVCAR-3 ovarian 88.9% | HS 578T breast 89.2% | BT-549 breast 111% | HCT-116 colon 85.4% | HCC-2998 colon 102%
